Hits are enriched below; roughly 2.7% of the tested compounds scored in any of these assays.
Akt phos inh: inhibitors of Akt phosphorylation | Neuro2A IGF-stimulated pAkt S473 HTRF, 20 min; active compounds read low | activity change, % for hits at 50 µM | 0.32% of 360,000 active | AID 651550; in the data active means activity change below about -80%; inconclusive means mostly about -51% to -80%; further: on the % scale 0 is the no-effect control and ±100 the full control effect
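Neuro2A cells (4,500/well, DMEM with 0.5% FBS) were treated with compound at a single 50 µM final concentration, stimulated with 6 nM IGF for 20 min at 37 °C, and lysed. Phospho-Akt Ser473 was read by HTRF as 665/615 ratio ×10^4.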
ClpP mod: qHTS Assay for Activators of ClpP | ATP-dependent Clp protease proteolytic subunit (Bacillus subtilis (strain 168)), P80244 | purified B. subtilis ClpP, FRET peptide cleavage, 20 min | Potency, µM (doses to about 57.5 µM), inactives show at the top dose activity change, negative = active | 1.9% of 340,000 active; active means well fitted falling curve with a large enough effect; inconclusive means small, poorly fitted or top-dose-only effect; inactive means no such curve, though single readings can be large or run the other way; further: potency means the concentration at half of the fitted maximal effect; the source files actives as falling curves though it sought activators and does not explain the sign; nearly all actives have a fitted effect of over 65% in size
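Buffer: 100 mM Tris/HCl pH8, 100 mM KCl, 0.05% low protease BSA, 2.5% glycerol, 0.01% Tween-20. ClpP 10 microg/mL final; 20 min RT; delta FRET normalized to ADEP and DMSO controls.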
gsp antagonist: gsp mutant antagonism; gsp-mutant cells, cAMP HTRF, 30 min; Potency, µM (top dose mostly 76.9 µM), for inactives: at the top dose activity change, negative = inhibition, actives largely listed as inhibitors; 0.4% of 340,000 active; calls by dose curve; cell line not stated here;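 further: intracellular cAMP measured with PDE inhibitor Ro 20-1724 present during compound exposure; potency means the concentration at half of the fitted maximal effect; on the % scale 0 is the no-effect control and ±100 the full control effect; nearly all actives have a fitted effect of over 65% in size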
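Cells in G418 medium, seeded 16-24 h, 37C; buffer exchange to DPBS + 1 mM CaCl2, 0.5 mM MgCl2, 0.05% BSA; cpds in DMSO + […] (300 uM stock), 30 min 37C; HTRF cAMP detection.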
RXFP1 antag: antagonists of human relaxin receptor RXFP1; 0.59% of 350,000 active; Q9HBX9; HEK293-RXFP1, relaxin-stimulated cAMP HTRF, 30 min; active compounds read low; activity change, negative = inhibition, % at 57.5 µM; AID 1259400;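 active means activity change of -60% or lower, but not beyond a set lower limit; inconclusive means change between -60% and -40%, or beyond the set limit; inactive means change above -40%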; further: on the % scale 0 is the no-effect control and ±100 the full control effect
Target sequence (Q9HBX9 whole entry, looked up): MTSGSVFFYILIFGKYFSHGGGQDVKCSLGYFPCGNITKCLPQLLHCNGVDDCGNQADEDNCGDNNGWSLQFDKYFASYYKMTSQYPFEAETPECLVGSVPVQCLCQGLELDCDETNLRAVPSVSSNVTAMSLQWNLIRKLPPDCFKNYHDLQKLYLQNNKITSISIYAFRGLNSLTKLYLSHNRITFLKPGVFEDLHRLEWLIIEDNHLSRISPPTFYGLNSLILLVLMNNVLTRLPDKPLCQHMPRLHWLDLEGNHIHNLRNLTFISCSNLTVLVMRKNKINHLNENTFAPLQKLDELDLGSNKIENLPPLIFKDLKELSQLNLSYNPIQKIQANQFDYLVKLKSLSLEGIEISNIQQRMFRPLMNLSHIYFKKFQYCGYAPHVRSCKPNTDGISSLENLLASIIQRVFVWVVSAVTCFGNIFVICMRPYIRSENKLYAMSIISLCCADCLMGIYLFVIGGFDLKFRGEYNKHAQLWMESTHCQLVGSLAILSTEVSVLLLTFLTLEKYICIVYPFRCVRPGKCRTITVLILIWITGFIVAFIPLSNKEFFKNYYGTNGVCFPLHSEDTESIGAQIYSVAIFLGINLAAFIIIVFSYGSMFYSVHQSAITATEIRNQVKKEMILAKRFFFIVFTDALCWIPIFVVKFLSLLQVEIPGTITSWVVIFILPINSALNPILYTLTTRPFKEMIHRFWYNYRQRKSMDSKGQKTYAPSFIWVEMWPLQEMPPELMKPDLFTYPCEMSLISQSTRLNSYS
RXFP1 ag: activates the human relaxin receptor RXFP1 | Potency, µM (titrated, usually from 57.5 µM), for inactives: at the top dose activation, hits mostly activators | 0.3% of 370,000 active | Q9HBX9 | HEK293T-RXFP1 cAMP TR-FRET, 30 min; response scale: percent of porcine relaxin response, buffer zero; active means well fitted activation curve with a large enough effect; inconclusive means small, poorly fitted or top-dose-only effect; further: potency means the concentration at half of the fitted maximal effect; on the % scale 0 is the no-effect control and ±100 the full control effect; nearly all actives have a fitted effect of over 60% in size
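HEK293 cells stably expressing RXFP1, treated 30 min at 37C with compounds plus PDE4 inhibitor Ro 20174; cAMP measured by HTRF TR-FRET. Normalized to buffer and 29 nM porcine relaxin; EC50 by Hill fit.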
gsp ag: gsp mutant agonism. gsp mutant cells, cAMP HTRF, 30 min. Potency, µM (doses to about 76.9 µM), inactives show top-dose activation (cAMP increase), hits mostly activators. 0.13% of 340,000 active. AID 624287; active means well fitted activation curve with a large enough effect; inconclusive means small, poorly fitted or top-dose-only effect, or another doubt; inactive means no such curve, though single readings can be large or run the other way; cell line not stated here;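 further: phosphodiesterase inhibitor Ro 20-1724 added with compounds to block cAMP breakdown; potency means the concentration at half of the fitted maximal effect; nearly all actives have a fitted effect of over 60% in size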
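Cells in DMEM/10% FBS with G418 were pretreated with compounds in DMSO plus […] (300 uM stock) for 30 min at 37C. cAMP was measured by HTRF (cAMP-d2 plus anti-cAMP antibody-K) after 30 min at room temperature.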
Starred values were filed as active, the others as inactive; i = inactive; u = inconclusive; x = no result given; [ ] = another dose, or the depositor's remark.

SMILES | Akt phos inh | ClpP mod | gsp antagonist | RXFP1 antag | RXFP1 ag | gsp ag
O=C(O)c1cccc(NC(=O)c2ccc3c(c2)C(=O)N(c2ccccc2)C3=O)c1 | i | 8.91µM* | 5.8% | -1.1 | -2.5% | -20.6%[15.4 µM]
O=C(N/N=C/c1cc2c3c(c1O)CCCN3CCC2)c1ccccc1O | i | x | u | -76.2* | 2.1% | -6.1%[15.4 µM]
Cc1ccc(-n2nc(CO)c(C(=O)NC(C)CCCc3ccccc3)n2)cc1 (configuration not stated) | x | 31.6µM* | x | -12.1 | -1.8% | x
Cc1ccnc2ccc3ccccc3c12 | x | 4.6% | x | x | x | x
O=C(OCC(=O)N1CCCC1)c1ccc(Cl)c([N+](=O)[O-])c1 | i | x | -1.5% | -5.7 | 2.7% | 22.1%
Cc1ccn2c(Nc3ccc4c(c3)OCCO4)c(-c3ccc(Cl)s3)nc2c1 | x | 25.1µM* | x | -15.6 | 0.0% | x
CC(C)C[C@H]1CN(CCCC[C@H]2CNC(=O)C(=O)N2CCc2ccc(O)cc2)C(=O)C(=O)N1Cc1ccccc1 | i | -1.5% | x | x | x | x
COC(=O)c1ccc(COc2ncnc3ccccc23)o1 | i | x | 12.7% | 8.5 | 15.8µM* | 14.5%[15.4 µM]
O=C(CCN1C(=O)c2ccccc2S1(=O)=O)N1CCN(c2ccccc2F)CC1 | i | x | -3.3% | -112.3* | -1.0% | -0.2%[15.4 µM]
COc1ccc(N2CCN(C(=O)c3cc(-c4cc(OC)ccc4OC)nc4ccccc34)CC2)cc1 | i | -0.3% | u | -10.8 | 4.5% | -58.7%
CCOC(=O)c1ccc(Nc2nnc(C)c3ccccc23)cc1 | i | x | -6.1% | 11.3 | u | 43.6%[15.4 µM]
COc1ccc(Nc2nc(C)nc(N)c2S(=O)(=O)c2ccccc2)cc1 | x | 3.9% | x | x | 14.9% | x
Cc1ccc(S(=O)(=O)Nc2ccccc2C(=O)Nc2ccc(S(=O)(=O)Nc3nccc(C)n3)cc2)cc1 | i | 12.6µM* | -5.2% | 17.9 | 5.6% | u
CCOC(=O)c1cnn2c(C(F)(F)F)cc(-c3ccco3)nc12 | i | 31.6µM* | 1.8% | -0.8 | -0.2% | u
O=C(OCC(=O)N1CCCC1=O)C1CCN(S(=O)(=O)c2c(Cl)cccc2Cl)CC1 | i | -3.0% | -5.6% | -3.5 | 1.5% | -12.3%[15.4 µM]
N#Cc1c(NC(=S)NC(=O)Cc2cccs2)sc2c1CCCCC2 | i | -1.4% | 31.6µM* | 2.0 | 3.2% | 32.1%
CC1CCn2c(nc3cc(C(=O)NCc4ccc(F)cc4)ccc32)C1 (configuration not stated) | x | -2.1% | x | -11.6 | 2.8% | x
CCS(=O)(=O)c1ncc(Cl)c(C(=O)Nc2ccccc2)n1 | x | 0.4% | x | -87.6* | -0.2% | x
CS(=O)(=O)N(CC(=O)Nc1ccc2c(c1)OCO2)Cc1ccccc1 | i | -0.6% | 3.3% | 11.5 | -0.3% | -30.2%
COc1ccc(CNCc2ccccc2)cc1COc1ccc(NC(C)=O)cc1 | x | 0.1% | x | x | x | x
O=C1CCCc2[nH]c(=O)c(C(=O)NCc3ccccc3)cc21 | x | -24.7% | x | x | x | x
O=C(Nc1c(C(=O)Nc2cccc(F)c2)oc2ccccc12)c1ccc2c(c1)OCO2 | -111.5%* | 25.1µM* | -1.0% | 6.0 | u | 46.9%
CCOc1ccc(-c2cc3c(=O)n(CC(=O)NCc4ccc(F)cc4)ccn3n2)cc1 | x | -2.4% | x | 1.9 | u | x
N#Cc1nc(-c2ccc(OCc3ccccc3)cc2)oc1N1CCOCC1 | i | 28.2µM* | -18.8% | -0.7 | 2.4% | -0.8%
CC1(C)Cc2c(C#N)c(N3CCOCC3)nc(-c3ccccc3)c2CO1 | i | 35.5µM* | u | -13.7 | 3.0% | -2.4%
COc1ccc(/C=N/NC(=O)c2cc(C)oc2C)cc1OCc1ccccc1 | i | x | 12.6µM* | -17.1 | 2.9% | 7.3%
Cc1ccccc1OCCSc1nc2ccc(NC(=O)c3cccc(F)c3)cc2s1 | x | 22.4µM* | x | x | 0.6% | x
Cc1ccc(NC(=O)CSc2nc(=O)n(CCCN3CCOCC3)c3c2CCCC3)cc1F | i | 31.6µM* | -0.3% | -6.1 | 1.7% | 3.2%[15.4 µM]
O=[N+]([O-])c1cccc(N/N=C/c2cccc(O)c2O)c1 | i | x | -6.6% | -86.8* | 1.9% | 6.2%[15.4 µM]

Bioassay records as filed in PubChem BioAssay.
